# Bioassay records: PubChem BioAssay, National Center for Advancing Translational Sciences (NCATS)
# DT40 TDP1 CPT: growth inhibition of DT40 Tdp1-/-;hTDP1 cells with camptothecin (screen for TDP1 inhibitors). Potency, µM (highest dose often 46.2 µM), for inactives: at the top dose activity change, negative = growth inhibition, usual class: inhibitors. chicken DT40 Tdp1-/-;hTDP1 cells + 20 nM CPT, ATP luminescence, 48 h. AID 686979. 420,000 tested, 12% active; note: potency is the fitted concentration of half-maximal effect; nearly all actives have a fitted effect of over 55% in size
#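 Chicken DT40 Tdp1-/- cells complemented with human TDP1, 400 cells/well, exposed to compounds plus 20 nM camptothecin for at least 48 h at 37 C; viability read as ATP content by CellTiter-Glo luminescence.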
# HT1080-NT tox: kills 2HG-producing HT-1080-NT fibrosarcoma cells | 360,000 tested, 1.6% active | Potency, µM (top dose mostly 46.1 µM), inactives show top-dose activity, negative = less viability, usual class: cytotoxic | HT-1080-NT fibrosarcoma viability, CellTiter-Glo ATP luminescence, 48 h | AID 686970;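 note: NT is the 2HG producing partner of a matched IDH1 knockdown line; potency is the fitted concentration of half-maximal effect; 0% = DMSO-treated cells and -100% = media-only wells without cells; nearly all actives have a fitted effect of over 55% in size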
#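 750 cells/well, RPMI + 5% FBS; 2 h settle, compound pin-transfer, 48 h at 37 degrees C. CellTiter-Glo 10 min RT, luminescence. Normalized to DMSO and media-only wells.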
# DT40 TDP1 no CPT: qHTS for Inhibitors of human tyrosyl-DNA phosphodiesterase 1 (TDP1): qHTS in cells in absence of CPT. DT40 Tdp1-/- hTDP1 cells, no CPT, ATP luminescence, 48 h. Potency, µM (series often up to 46.2 µM), for inactives: top-dose activity change, negative = growth inhibition, hits mostly inhibitors. 420,000 tested, 15% active. AID 686978, 2013; note: potency is the fitted concentration of half-maximal effect; nearly all actives have a fitted effect of over 55% in size
#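 No-CPT arm: Tdp1-/-;hTDP1 DT40 cells (400/well) plus compounds, incubated ≥48 hr at 37 °C. Readout CellTiter-Glo luminescence.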
# IL1B secr inh: inflammasome signaling inhibition, IL-1 beta readout; AID 743279; THP-1 LPS/ATP IL-1B secretion, AlphaLISA, 16 h; active compounds read low; 360,000 tested, 4.7% active; activity change, % at 57.5 µM; in the data active = activity change below about -50%; inconclusive = mostly about -30% to -49%
#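 THP-1 cells pretreated 1 hr with compounds (up to 57.5 uM final), then stimulated with LPS (250 ng/mL final) plus ATP (1.25 mM final); secreted IL-1B measured by AlphaLISA after 16 hr, decreased signal indicating inhibition.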
# HT1080 IDH1KD tx: toxicity to HT-1080 IDH1 knockdown cells (counter line); 360,000 tested, 2% active; Potency, µM (doses to about 46.1 µM), inactives show top-dose activity, negative = toxicity, actives largely listed as cytotoxic; HT-1080 IDH1 knockdown viability, ATP luminescence, 48 h; AID 686971;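 note: potency is the fitted concentration of half-maximal effect; 0% = DMSO wells and -100% = cell-free medium wells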
#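 Assay cells: HT-1080 with IDH1 knockdown, 750 per well, RPMI/5% FBS. Exposure: 48 h at 37 °C following 2 h pre-incubation. Read: CellTiter-Glo luminescence; fitted concentration-response, curve class assigned.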
# * hit, by the source's call; ? = inconclusive; / = no result given. In the library only some 19% were active in any assay of this set; here they are far more common. Unless noted, calls come from the whole dose curve; as a rule, active = well fitted curve in the direction sought with a large enough effect; inconclusive = small, poorly fitted or top-dose-only effect, or another doubt; inactive = no such curve, though single readings can be large; an effect the other way counts as inactive or inconclusive. Unless noted, % is set by controls: 0 for no effect and ±100 for the full control effect.
SMILES,DT40 TDP1 CPT,HT1080-NT tox,DT40 TDP1 no CPT,IL1B secr inh,HT1080 IDH1KD tx
CCN(CC)C(=O)Cn1nc(C)c2ccccc2c1=O,-6.0%,14.9%,-7.7%,0.0,6.0%
CCCCN(C=O)c1c(CC)nc2c(OCCOc3ccc(F)cc3)cccn12,?,4.2%,16.4µM*,-7.6,-21.4%
CS(=O)(=O)c1ccc(Nc2nc(C(N)COCc3ccccc3)cs2)cc1 (centres undefined),20.6µM*,-13.8%,20.6µM*,-3.0,-8.5%
CC1CN(C(=O)c2cccs2)CCN1C(=O)c1cccs1 (centres undefined),-8.2%,13.9%,-0.6%,-2.1,10.1%
CCN(CC)C(=O)CSc1nc(-c2ccccc2F)nc2c1Cc1c(CO)cnc(C)c1O2,3.66µM*,/,4.61µM*,/,/
COc1cc(OC)c2ccc(=O)oc2c1C(CCN1CCCC(C)C1)c1ccc2c(c1)OCO2 (centres undefined),10.3µM*,-8.2%,14.6µM*,0.0,-8.9%
COc1cc2c(cc1OC)CN(CC(=O)Nc1ccccc1C#N)CC2,?,-0.4%,?,-9.1,-4.8%
CS(=O)(=O)c1ccc(Nc2nc(C(N)c3ccccc3Cl)cs2)cc1 (centres undefined),?,-8.8%,?,24.3,?
O=C(c1ccccc1)N1N=C(c2ccccc2)CC1c1ccc2nccnc2c1 (centres undefined),?,5.4%,?,-3.4,0.9%
COc1ccc(-c2c(C(=O)c3ccccc3)[nH]c(N)c2C(=O)c2ccc(Br)cc2)cc1OC,?,-24.2%,?,3.5,-13.6%
Cc1c(Cl)cccc1-c1ccc(/C=C(\C#N)c2nc3ccccc3[nH]2)o1,10.3µM*,/,4.11µM*,/,/
Cc1nnsc1C(=O)NNc1c(Cl)cccc1Cl,25.0%,?,-23.6%,4.3,-6.7%
Cc1cc([N+](=O)[O-])ccc1N1C(=O)c2ccc(C(=O)Nc3ccccc3C(=O)O)cc2C1=O,-0.3%,6.0%,5.7%,16.0,19.8%
O=c1c2oc3ccccc3c2n(Cc2ccc(Cl)cc2)c(=O)n1Cc1ccco1,-11.3%,/,-16.8%,/,/
Cc1cc2oc(C(=O)Nc3ccc(S(=O)(=O)Nc4ncccn4)cc3)cc(=O)c2cc1C,-1.6%,/,-14.2%,/,/
CC(=NO)c1ccc2c(c1)Cc1cc([N+](=O)[O-])ccc1-2,?,3.0%,13µM*,-9.3,-3.3%
CCOC(=O)c1cccc(NC(=O)C2CCN(S(=O)(=O)c3c(C)noc3/C=C/c3ccc(C)cc3)CC2)c1,20.6µM*,/,11.6µM*,/,/
CN(C)CCn1c(=N)n(CC(O)c2ccc(Cl)c(Cl)c2)c2ccccc21 (centres undefined),23.1µM*,23.1µM*,23.1µM*,/,?
CC(=O)Nc1ccc(C(=O)N2CCCC(n3cc(C(=O)NCC(C)C)nn3)C2)cc1 (centres undefined),-0.1%,/,-6.0%,/,/
S=c1[nH]nc(-c2ccc(Cl)cc2)n1/N=C/C=C/c1ccco1,?,-17.0%,20.6µM*,12.3,-8.5%
Cc1cc(C)n(CC(C)NC(=O)c2cc(COc3c(F)cccc3F)on2)n1 (centres undefined),-45.8%,-12.0%,?,-13.9,-20.2%
COc1ccccc1NC(=O)n1ncc2c(C)cccc21,-18.2%,/,-15.7%,/,/
COc1ccc(Cl)cc1NC(=O)CN1C(=O)C(=O)N(C2CCCC2)C1=O,2.8%,0.3%,-1.3%,1.9,-8.8%
COc1cccc(NC(=O)c2ccnc(N3CCC(C(=O)NCc4cc(OC)ccc4OC)CC3)c2)c1,23.1µM*,-1.7%,16.4µM*,-2.4,2.1%
Oc1cccc(/C=C/c2ccc3cccc(O)c3n2)c1,18.4µM*,32.6µM*,16.4µM*,3.9,?
